Experimental findings from PubChem BioAssay AID651815 (National Center for Advancing Translational Sciences (NCATS), 2012) are described below.

Hit rate of the full screen: of about 2,100 compounds, about 1,100 (52%) were called active. Another 29% or so got no clear call; they are omitted. The call rests on the fitted dose curve; in most records, active means well fitted inhibition curve with a large enough effect; inconclusive means small, poorly fitted or top-dose-only effect; inactive means no such curve, though single readings can be large or run the other way. The set was probably picked from earlier hits. Some of the results follow.
Potency means the concentration at half of the fitted maximal effect.

The target in the test is DNA dC->dU-editing enzyme APOBEC-3F (Homo sapiens) (UniProt Q8IUX4). The test can be described thus: qHTS for inhibitors of Vif-A3F interactions: Cherry picks counterscreen. Further: nearly all actives have a fitted effect of over 65% in size. Particulars: HeLa A3F-eYFP/Vif cells, eYFP fluorescence, 24 h; series mostly up to 46.1 µM. A digest of the protocol: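 Rescue of Vif-driven A3F-eYFP degradation read as cellular eYFP fluorescence after 24 h compound exposure (several concentrations) in stable HeLa cells; MG132 (2 mM stock) as positive control.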
Chain of DNA dC->dU-editing enzyme APOBEC-3F (Homo sapiens) (Q8IUX4 whole entry, looked up): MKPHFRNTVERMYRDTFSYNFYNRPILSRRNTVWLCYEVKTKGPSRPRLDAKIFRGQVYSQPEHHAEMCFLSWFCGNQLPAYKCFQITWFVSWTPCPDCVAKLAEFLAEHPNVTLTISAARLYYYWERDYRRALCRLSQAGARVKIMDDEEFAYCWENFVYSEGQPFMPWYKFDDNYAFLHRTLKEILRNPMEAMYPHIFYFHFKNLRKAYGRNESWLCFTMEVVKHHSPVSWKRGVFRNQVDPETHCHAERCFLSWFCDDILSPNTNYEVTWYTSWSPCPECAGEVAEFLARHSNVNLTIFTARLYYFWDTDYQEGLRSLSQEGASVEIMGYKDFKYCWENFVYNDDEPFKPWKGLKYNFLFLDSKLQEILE
Consider `Cc1ccc(/C=N/NC(=O)C2COc3ccccc3O2)s1` (stereo not given), for which the Potency was 4.98 µM (active).
The result for `COc1ccc2[nH]c3c(c2c1)CCNC3c1ccc([N+](=O)[O-])o1` (stereo not given) reads 18.4 µM (active).
Turning to `O=C(NCc1ccco1)C1Cc2c(-c3cccc(F)c3)ccnc2O1` (stereo not given), the Potency was 2.8 µM (active).
With `Cc1cc(Br)ccc1SCC(=O)OC/C(O)=C(\C#N)c1nc2ccccc2[nH]1` the entry was “inactive”; with `COc1ccc(NC(=O)c2cc(-c3ccccc3OC)on2)cc1`, 6.27 µM (active).
With `CCc1ccc(CNC(=O)Cc2ccc(NC(=O)C3=C(C)OCCS3)cc2)cc1` the figure was 1.12 µM (active).
`O=C(N=c1ccn(-c2nc3ccccc3nc2NS(=O)(=O)c2ccccc2)cc1)c1cccs1`: the Potency result was “inactive”.
Regarding `N#C/C(=C\c1ccc(Cl)cc1)c1nc2ncccc2[nH]1`, the Potency is 15.8 µM (active).
With `O=C(COC(=O)c1ccc(NS(=O)(=O)c2cccs2)cc1O)NCc1ccccc1` the figure was 4.44 µM (active); with `O=C(NC1CC1)c1cccc2c1C(=O)c1ccc(N3CCC(Cc4ccccc4)CC3)cc1S2(=O)=O`, 18.4 µM (active); with `CCN(C)c1ccc(/C=C/c2ccnc3ccccc23)cc1`, 23.1 µM (active).
The result for `Cc1ccc(CNC(=O)c2cccc(Nc3nc4ccccc4n4nnnc34)c2)cc1` reads 20.6 µM (active).
Turning to `CCCN1C(=O)S/C(=C\c2ccc(N3CCOCC3)o2)C1=O`, the Potency is 3.96 µM (active).
With `CCOC(=O)N1CCN(/C=C(\C#N)c2nc3ccccc3s2)CC1` the figure was 18.4 µM (active); with `COc1ccc(-c2cnnc(N/N=C/c3ccc(O)c(OC)c3)n2)cc1`, 9.94 µM (active).
With `CC(=O)Nc1cccc(-c2ccnc3c2CC(C)(C(=O)NCc2cccs2)O3)c1` (stereo not given) the figure was 4.44 µM (active); with `Cc1cccc(C(=O)Nc2nnc(C3=COCCO3)o2)c1`, “inactive”; with `Cc1cc(N/N=C/c2ccc([N+](=O)[O-])o2)nc2ccccc12`, 20.6 µM (active).
The result for `COC(=O)c1cc(C(=O)N2CCN(c3ccccc3OC)CC2)cc([N+](=O)[O-])c1` reads 3.96 µM (active); that for `CCS(=O)(=O)N1N=C(c2ccc(C)cc2)CC1c1cc2ccc(OC)cc2nc1Cl` (stereo not given), “inactive”.
As to `COc1ccc(OC)c(Nc2nc(-c3ccncc3)nc3ccccc23)c1`, the Potency entry was “inactive”.
With `COc1cccc(-c2cnc3c(NC=O)cc(-c4cc(OC)c(OC)c(OC)c4)cn23)c1` the figure was 15.8 µM (active); with `CC(C)(C)n1ncc2c(=O)n(CC(=O)NCc3ccc(F)cc3)cnc21`, 14 µM (active).
In the case of `Cc1cc(/C=C2\SC(=S)N(C)C2=O)c(C)n1-c1ccc(O)cc1`, the Potency was 18.4 µM (active).
The result for `CCSC1=N/C(=C\C=C2/Oc3ccccc3N2CC)C(=O)S1` reads 14.6 µM (active); that for `CCN(CC)c1ccc2cc(-c3nc4sc5c(c4c(=O)[nH]3)CCC(C(C)(C)C)C5)c(=O)oc2c1` (stereo not given), “inactive”; that for `CN(C)c1ccc(/C=C/c2cnnc3ccccc23)cc1`, 20.6 µM (active).
The result for `O=C1c2cccc3c(N4CCCCC4)ccc(c23)C(=O)N1c1cccc(O)c1` reads 3.66 µM (active); that for `CS(=O)(=O)N1N=C(c2ccccc2)CC1c1ccc2c(c1)OCO2` (stereo not given), 14 µM (active).
The result for `Cc1ccc(NC(=O)c2ccc(NCC3CCCO3)c([N+](=O)[O-])c2)cc1Cl` (stereo not given) reads 20.6 µM (active).
`COc1ccc(OC)c(C2CC(=O)c3c([nH]c(C(=O)OCC4CCCO4)c3C)C2)c1` (stereo not given): the Potency is 12.5 µM (active).
As to `O=C(COC(=O)C12CC3CC(CC(Cl)(C3)C1)C2)N1CCCCC1`, the Potency entry was “inactive”.
With `COc1ccc(C(=O)Nc2cccc(/C=C/c3nc4ccccc4c(=O)[nH]3)c2)cc1` the figure was 15.8 µM (active); with `Cc1c(Cl)cccc1-c1ccc(/C=C(\C#N)c2nc3ccccc3[nH]2)o1`, 16.4 µM (active).
For the compound `CC1(C(=O)NCc2ccccc2)Cc2c(-c3cccc(C(N)=O)c3)ccnc2O1` (stereo not given), the Potency was 7.04 µM (active).
With `CCCOc1ccccc1C1CC(=O)NC2=C1C(=O)CCC2` (stereo not given), the Potency was 7.04 µM (active).
The result for `Cc1ccc(NC(=O)Cc2ccc(-n3cccc3)cc2)c(C)c1` reads “inactive”.
As for `CC(NC(=O)/C(C#N)=C/c1ccc([N+](=O)[O-])o1)c1ccccc1` (stereo not given), the Potency was 18.4 µM (active).
On to `O=C1OCC2=C1C(c1ccc3c(c1)OCO3)c1cc3c(cc1O2)OCO3` (stereo not given), for which the Potency is 1.25 µM (active).
The result for `C=C(NC(=O)C(=C)NC(=O)c1csc(C2=NC3c4csc(n4)C4NC(=O)c5csc(n5)C(C(C)(O)C(C)O)NC(=O)C5CSC(=N5)/C(=C/C)NC(=O)C(C(C)O)NC(=O)c5csc(n5)C3(CC2)NC(=O)C(C)NC(=O)C(=C)NC(=O)C(=C)NC(=O)C(C(C)C)NC2C=Cc3c(C(C)O)cc(nc3C2O)C(=O)OC4C)n1)C(N)=O` (stereo not given) reads 5.59 µM (active).
The result for `N#CC(=Cc1ccccn1)c1nc(-c2ccc(Cl)cc2)cs1` reads 12.5 µM (active); that for `Cc1ccc(-c2cc(-c3ccco3)c3c(N)c(C(=O)NN)oc3n2)cc1`, 14.6 µM (active); that for `COc1ccc(Cn2c(C)nc3c(c2=O)c2nc4ccccc4nc2n3Cc2ccco2)cc1`, 18.4 µM (active).
The result for `O=c1[nH]c2cc(Br)cnc2nc1/C=C(\O)c1ccc(F)cc1` reads 18.4 µM (active).
On to `CNc1cncc(-c2cc(C)c(O)c(C)c2)n1`, for which the Potency is 4.44 µM (active).
On to `COc1cc(Nc2nc3ccccc3n3nnnc23)cc(OC)c1OC`, for which the Potency was 13 µM (active).
With `Cc1cc([N+](=O)[O-])ccc1-c1ccc(/C=N/NC(=O)c2ccc(Br)o2)o1` the figure was 20.6 µM (active).
With `CCOC(=O)c1c(C)nc2sc(C(=O)Nc3ccc(OC)cc3)c(N)c2c1-c1ccc(OC)cc1` the figure was 2.8 µM (active).
`COc1ccccc1C1c2ccc3ccccc3c2Oc2ncn(CCN(C)C)c(=N)c21` (stereo not given): the Potency was 15.8 µM (active).
Consider `O=C(NCc1cccc(C(F)(F)F)c1)c1cccc2c1C(=O)c1ccc(N3CCC(Cc4ccccc4)CC3)cc1S2(=O)=O`, for which the Potency is 18.4 µM (active).
With `Cc1ccccc1OCCc1c(C)[nH]c(=S)[nH]c1=O` the figure was 2.23 µM (active); with `N#Cc1c(C(F)(F)F)cc(-c2cccs2)nc1SCC(=O)Nc1cccc(Cl)c1`, “inactive”.
With `CCN(CC)c1ccc(/C=N/NC(=S)NC)c(O)c1` the entry was “inactive”.
The result for `CCN(CC)C(=O)c1sc2nc(-c3cccs3)cc(-c3ccc(Cl)cc3)c2c1N` reads 14 µM (active); that for `CCOc1ccccc1C(=O)Nc1c(C(=O)Nc2ccc(F)cc2)oc2ccccc12`, 0.92 µM (active).
On to `Cc1ccc2nc(/C(C#N)=C/c3ccc(-c4cccc(Cl)c4)o3)[nH]c2c1`, for which the Potency was 8.2 µM (active).
With `COc1ccc(-c2nc3c4ccccc4ccn3c2Cc2ccsc2)cc1OC`, the Potency entry is “inactive”.
With `C/C(=N\NC(=O)c1cc(-c2ccncc2)nc2ccccc12)c1ccc(N2CCOCC2)cc1` the entry was “inactive”.
With `Cc1ccc2c(c1)C=CC(C#N)N2C(=O)c1ccccc1` (stereo not given) the figure was 4.98 µM (active); with `COc1cc2c(cc1OC)CN(C(=O)/C=C/c1cccs1)CC2`, 2.8 µM (active).
With `CCOC(=O)C(=Cc1ccc(-n2cncn2)cc1)C(=O)OCC` the figure was 7.9 µM (active).
In the case of `COc1ccc(C2=NOC(C(=O)NCc3ccc(F)cc3)C2)cc1OC` (stereo not given), the Potency was 5.59 µM (active).
The result for `CCCCOc1ccc(-c2nnn(CC(=O)NCc3ccco3)n2)cc1` reads 6.27 µM (active).
As to `CCN1/C(=C\C=C(C(C)=O)C(C)=O)Sc2ccccc21`, the Potency is 14.6 µM (active).
As to `CC(/C=C/c1ccc(N(C)C)cc1)=N\N=C(/N)SC1CC(=O)N(c2ccc(C(=O)O)cc2)C1=O` (stereo not given), the Potency entry is “inactive”.
With `Cc1ccc(C)c(NC(=O)Cn2cc(S(=O)(=O)Cc3cccc(Cl)c3)c3ccccc32)c1` the figure was 6.51 µM (active).
The result for `CN(C)c1ccc(/C=C2\C(=N)N3N=C(CC(=O)N4CCCCC4)SC3=NC2=O)cc1` reads 3.26 µM (active).
The result for `O=S(=O)(Nc1nc2ccccc2nc1N1CCc2ccccc2C1)c1ccc(Br)cc1` reads 23.1 µM (active).
On to `CC1C/C(=N\NC(N)=S)c2cc(Cl)ccc2S1` (stereo not given), for which the Potency entry was “inactive”.
As for `CC[n+]1ccccc1/C=C/c1ccc(N(C)C)cc1`, the Potency is 23.1 µM (active).
The result for `C/C(=N/N=C(\C)c1ccccc1O)c1ccccc1O` reads 18.4 µM (active).
With `CCS(=O)(=O)N1N=C(c2cccc(NS(C)(=O)=O)c2)CC1c1ccc(C)cc1` (stereo not given) the figure was 18.4 µM (active); with `O=C1Nc2ccc(Br)cc2C12NNc1ccccc1O2` (stereo not given), 14 µM (active); with `CCc1ccc2nc(SCC(=O)Nc3ccccc3N3CCOCC3)c(C#N)cc2c1`, 2.59 µM (active).
The result for `O=C1/C(=C/c2c[nH]c3ccccc23)CCC/C1=C\c1c[nH]c2ccccc12` reads 23.1 µM (active); that for `O=C(CCl)N1c2ccccc2Oc2ccc3ccccc3c21`, 14 µM (active); that for `C/C(=N/Nc1ccc([N+](=O)[O-])cc1)c1c[nH]c2ccccc12`, “inactive”.
On to `Cc1ccc(Nc2nc(Cl)c(C=O)s2)cc1Cl`, for which the Potency was 18.4 µM (active).
With `FC(F)(Cl)c1nnc2ccc(Cl)nn12` the figure was 6.27 µM (active); with `CCOC(=O)COn1c(=O)c(-c2ccc(Br)cc2)[n+]([O-])c2ccccc21`, “inactive”; with `COc1cc(C2C(C#N)=C(N)Oc3cc(O)ccc32)cc2c1OCO2` (stereo not given), 15.8 µM (active).
For the compound `Cc1ccc(NC(=O)CSc2n[nH]c(-c3ccccn3)n2)cc1`, the Potency result is “inactive”.
On to `Clc1ccc(/C=N/NC2=Nc3cccc4cccc2c34)cc1`, for which the Potency was 18.4 µM (active).
The result for `CC(=O)Nc1ccc(S(=O)(=O)N2CCSc3ccccc32)cc1` reads 2.5 µM (active); that for `Cc1ccc(S(=O)(=O)CCSc2nc(C)cc(C(F)(F)F)c2C#N)cc1`, 12.5 µM (active); that for `Clc1ccc2c(c1)C(C1=NCCN1)c1ccccc1CS2` (stereo not given), 3.14 µM (active).
The result for `CCCCN(CCCC)S(=O)(=O)c1ccc(C(=O)Nc2sc3c(c2C(N)=O)CCN(CC)C3)cc1` reads 25.9 µM (active); that for `O=C(N/N=C/c1ccsc1)c1cc(-c2cccs2)nc2ccccc12`, 15.8 µM (active).
The result for `CCc1c(C)nc(SCC(=O)c2cccs2)c(C#N)c1C` reads “inactive”.
For the compound `O=C1S/C(=C/c2ccc(N3CCOCC3)o2)C(=O)N1Cc1ccc(F)cc1`, the Potency was 5.59 µM (active).
